High-throughput results as filed in PubChem.
CYP2C19 act = increases human CYP2C19 enzyme activity; activation factor at 5 µM; P33261; recombinant CYP2C19, luciferin-H EGE luminescence; active compounds read high; 0 = fully inhibited enzyme, 1 = untreated enzyme; 96,000 tested, under 10 active;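 active means activation factor of at least 2 at 5 µM in the primary screen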;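 further: 0 = wells with 2.5 mM tranylcypromine and 1 = vehicle-only wells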
CYP2C19 inh = human CYP2C19 inhibition; hit rate 21% among 96,000; CYP2C19 Supersomes, luciferin-H EGE luminescence, 30 min; inhibition, % at 5 µM; P33261;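 active means CYP2C19 inhibition above a set limit at 5 µM in the primary screen, cut at about 50% in these data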;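 further: plate controls were negative control wells for no effect and 2.5 mM tranylcypromine positive control for full effect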
CYP2C9 inhib = human CYP2C9 inhibition; P11712; CYP2C9 Supersomes, luciferin-H conversion, luminescence; inhibition, % at 5 µM; hit rate 20% among 96,000; AID 777;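 active means blocking of liver enzyme CYP2C9 beyond about 50% at 5 µM, limit read from the data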
Target sequence (P11712 whole entry, looked up): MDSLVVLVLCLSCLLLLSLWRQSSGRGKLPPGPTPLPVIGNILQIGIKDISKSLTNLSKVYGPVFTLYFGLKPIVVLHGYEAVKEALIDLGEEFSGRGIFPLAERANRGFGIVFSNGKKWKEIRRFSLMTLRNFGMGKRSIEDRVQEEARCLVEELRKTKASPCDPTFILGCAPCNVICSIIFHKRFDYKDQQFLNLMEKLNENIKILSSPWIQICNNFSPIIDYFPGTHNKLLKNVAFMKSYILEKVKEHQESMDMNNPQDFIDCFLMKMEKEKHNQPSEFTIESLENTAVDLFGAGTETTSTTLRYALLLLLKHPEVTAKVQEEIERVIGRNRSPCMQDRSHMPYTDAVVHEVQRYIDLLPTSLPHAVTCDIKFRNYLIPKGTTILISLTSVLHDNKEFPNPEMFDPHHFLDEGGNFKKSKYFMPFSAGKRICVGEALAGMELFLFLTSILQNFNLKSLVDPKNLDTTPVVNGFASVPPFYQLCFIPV
sEH inhibitor = blocks human soluble epoxide hydrolase activity | P34913 | recombinant human sEH enzymatic activity assay | inhibition, % at 2 µM | hit rate 0.34% among 91,000; in the data active means inhibition above about 80%
sEH act = activators of human soluble epoxide hydrolase; purified human sEH enzymatic activity, activator screen; P34913; activation, % at 2 µM; hit rate 0.04% among 91,000; AID 717; in the data active means activation above about 37%
CYP2C9 act = increases human cytochrome P450 2C9 activity. P11712. recombinant CYP2C9, luciferin-H conversion, luminescence; active compounds read high; factor 1 = untreated enzyme, 0 = blocked. activation factor at 5 µM. hit rate 1.4% among 96,000. AID 1024;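 active means activation factor of 2 or more for CYP2C9 at a 5 µM dose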;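 further: 0 = sulfaphenazole-blocked wells and 1 = vehicle-only wells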
* = called active by the depositor; . = no result given. This is a sample that favours compounds with a hit; in the whole collection about 27% have one here.

SMILES | CYP2C19 act | CYP2C19 inh | CYP2C9 inhib | sEH inhibitor | sEH act | CYP2C9 act
Cc1c(C(=O)N2CCCCC2)nnn1-c1nonc1N | 0.6 | 40.1 | -4.8 | 1.9 | -2.8 | 1
CCN(CC)CCn1nc(C)nc1-c1ccccc1O | 0.1 | 88.3* | 12.8 | -5.0 | 6.4 | 0.9
CC1CC(NC(=O)Cc2ccc(Br)cc2)CC(C)(C)C1 (centres undefined) | . | . | . | 67.5 | -66.7 | .
CC(=O)NC(C)c1ccc(Cl)c(Cl)c1 (centres undefined) | 0.2 | 75.4* | 6.5 | -14.3 | 13.9 | 0.9
COc1cccc(-c2cc(C(=O)Nc3c(C)nn(Cc4ccccc4)c3C)no2)c1 | 0.7 | 26.7 | 53.6* | -11.8 | 10.2 | 0.5
Cc1ccc(NC(=O)/C(=C\c2cccc(Br)c2)NC(=O)c2ccco2)cc1 | 1 | -4.4 | 29.8 | 0.1 | -2.1 | 0.7
Cc1ccccc1C(=O)OCn1nnc2ccccc2c1=O | 1 | 3.0 | -69.2 | . | . | 1.7
CCOC(=O)Nc1sc(NS(=O)(=O)c2ccccc2)nc1C | 1 | -0.3 | 81.4* | 3.1 | -1.8 | 0.2
Cc1ccc(NS(=O)(=O)c2ccc(NC(=O)c3cccs3)cc2)cc1 | 0.7 | 32.2 | 51.4* | 8.7 | -6.5 | 0.5
Cc1cccc(N(CC(=O)NC2CCCCC2)C(=O)c2ccc(C)s2)c1 | 0.6 | 39.8 | 59.7* | 71.9 | -71.0 | 0.4
O=C(Nc1nccs1)c1ccc(COc2ccc(F)cc2)o1 | 0.9 | 14.2 | 9.9 | 10.6 | -10.7 | 0.9
COc1ccc2oc3ccc(OC)cc3c(=O)c2c1 | 1 | 2.4 | -29.9 | -1.1 | -1.0 | 1.3
Fc1ccccc1N1CC(c2ccccc2)C(c2cccs2)=N1 (centres undefined) | 0.8 | 23.8 | 59.5* | -35.3 | 30.6 | 0.4
CCOc1cccc(C=Nc2cc(C)cc(C)c2O)c1O | 1 | -1.1 | 1.9 | -6.0 | 3.5 | 1
Cc1cc(C)c(S(=O)(=O)NCCC2CCCN2C)c(C)c1 (centres undefined) | 1 | 2.3 | -13.1 | 2.1 | -2.5 | 1.1
O=C(CCn1c(=O)c2ccccc2n(CC(=O)NC2CCCC2)c1=O)NCc1ccco1 | 0.8 | 16.3 | 54.3* | 6.3 | -4.2 | 0.5
Cc1nnc(Sc2nc3c(c(=O)[nH]c(=O)n3C)n2CCCc2ccccc2)s1 | 0.7 | 27.3 | 60.0* | -14.8 | 17.4 | 0.4
O=C1Cc2ccccc2N1c1ccccc1 | 1 | -3.1 | -16.7 | . | . | 1.2
CN(CC(=O)NCCN1CCN(c2ccccc2)CC1)S(=O)(=O)c1ccc2c(c1)CCC(=O)N2 | 1 | 3.1 | 9.8 | -2.5 | 1.4 | 0.9
COc1ccccc1C(=O)Nc1ccc2c(c1)OCO2 | 0.1 | 89.8* | 14.3 | 12.7 | -10.3 | 0.9
CN(C)S(=O)(=O)c1cccc(-c2nnc(SCc3ccc4c(c3)OCCO4)o2)c1 | 0.4 | 64.0* | 92.5* | . | . | 0.1
COCCNC(=O)c1cc2oc3ccccc3c2n1C | 0.1 | 90.4* | 79.4* | 5.4 | -2.3 | 0.2
CCOC(=O)c1cnc(SCC(=O)Nc2ccccc2N2CCOCC2)nc1N | . | . | . | 18.6 | -14.3 | .
Cc1ccc(C(=O)NC(=S)Nc2cc(-c3nc4ccccc4s3)ccc2C)cc1 | 0.7 | 25.3 | 30.9 | 0.0 | -1.8 | 0.7
Cc1cccn2c(=O)c(C=O)c(N3CCCCCC3)nc12 | 0.5 | 49.1 | 22.3 | 2.5 | -0.6 | 0.8
SMILES | CYP2C19 act | CYP2C19 inh | CYP2C9 inhib | sEH inhibitor | sEH act | CYP2C9 act
O=C(Nc1nnc(-c2ccccc2)s1)c1cc(S(=O)(=O)N2CCOCC2)c(Cl)cc1Cl | 1 | 0.9 | 4.3 | 8.9 | -8.1 | 1
CCOc1cccc(=O)c2c(C)n(C)c(C)c12 | 0.5 | 52.5* | 49.4 | 2.0 | -3.6 | 0.5
Cc1ccc(OCCN2C(=O)c3ccccc3C2=O)cc1 | 0.2 | 81.3* | 38.5 | -10.2 | 10.5 | 0.6
CCOC(=O)N1CCN(/C=C(\C#N)c2nc3ccccc3s2)CC1 | 0.2 | 80.4* | 70.7* | 21.5 | -18.3 | 0.3
CNC(=O)CN1C(=O)NC2(CCc3ccccc32)C1=O (centres undefined) | 0.8 | 24.8 | 15.7 | -9.6 | 12.6 | 0.8
CCOC(=O)N1CCC(NC(=O)C2CCCN(S(C)(=O)=O)C2)CC1 (centres undefined) | 1 | -2.6 | -0.3 | 10.5 | -6.9 | 1
CC(C)C(NS(=O)(=O)c1ccc(Br)s1)C(=O)O (centres undefined) | 1.1 | -6.2 | -10.5 | -14.6 | 11.9 | 1.1
C[C@H](NC(=O)Nc1ccc2c(c1)OCCO2)C(=O)O | 1.1 | -11.6 | -3.5 | 0.0 | 0.7 | 1
C=CCOc1nc(N2CCCC2)nc(N2CCCC2)n1 | 1 | -0.1 | -0.7 | 3.3 | -4.0 | 1
Cc1c(NS(=O)(=O)c2ccc3c(c2)n(C)c(=O)n3C)c(=O)n(-c2ccccc2)n1C | 1.2 | -18.6 | 2.3 | -13.8 | 16.5 | 1
COc1cccc(C2C(C(=O)c3cc4ccccc4o3)=C(O)C(=O)N2c2cc(C)on2)c1OC (centres undefined) | 1 | -3.7 | 30.2 | 4.4 | -5.6 | 0.7
CCOC(=O)c1ccccc1NC(=O)COC(=O)C1=COCCO1 | 0.9 | 14.9 | 68.4* | 16.1 | -15.0 | 0.3
CCOc1cc(C2C(C#N)=C(N)Oc3n[nH]c(C)c32)ccc1OCCN1CCOCC1 (centres undefined) | 1 | 3.1 | 0.2 | 10.1 | -11.3 | 1
Cn1c(-c2ccc(N)cc2)nc2ccccc21 | 0.9 | 11.0 | 8.1 | -0.8 | 1.3 | 0.9
COc1ccc(C2C(C#N)=C(N)N(Nc3ccccc3)C3=C2C(=O)CC(C)(C)C3)cc1C (centres undefined) | 0.8 | 16.7 | 1.7 | 0.7 | 1.9 | 1
Cn1c(=NC(=O)C2CC2)sc2cccc(F)c21 | 0.6 | 36.2 | 0.6 | . | . | 1
c1cncc(-c2noc(-c3cccc4ccccc34)n2)c1 | 0.7 | 30.5 | 9.5 | 0.3 | 1.7 | 0.9
CSc1ccc(CNc2ccc(Cl)cc2)cc1 | 0 | 95.6* | 3.4 | 8.8 | -6.4 | 1
Cc1cc(C)c(C)c(/C=C(/C#N)C(N)=S)c1C | 0.8 | 24.5 | 64.6* | -12.5 | 9.5 | 0.4
COc1ccc(CCN2CC34C=CC(O3)C(C(=O)NCc3ccccc3)C4C2=O)cc1OC (centres undefined) | 1 | 2.9 | 48.8 | 0.8 | -1.1 | 0.5
COc1ccc(-c2nnc(CSc3ncnc4sc5c(c34)CCC5)o2)cc1OC | 0.6 | 42.0 | 53.1* | . | . | 0.5
C=CCn1c(NCc2ccccc2)nc2ccccc21 | 0.6 | 35.1 | -1.2 | -13.7 | 14.5 | 1
O=C(Nn1c(O)c(C=C2N=c3ccccc3=N2)sc1=S)c1cccc(Cl)c1 | 1 | 2.5 | 14.6 | 11.8 | -8.9 | 0.9
Cc1ccc(CNC(=O)C2CCCN(S(=O)(=O)c3c(C)n[nH]c3C)C2)cc1 (centres undefined) | 0.3 | 70.6* | 15.0 | 7.0 | -7.4 | 0.8
CCOc1ccc(N(CC(=O)Nc2ccccc2C)S(=O)(=O)c2c(C)noc2C)cc1 | 0.1 | 86.7* | 48.3 | 3.6 | -1.4 | 0.5
